Test results taken from PubChem BioAssay (NCI).
Compounds without any hit were thinned out: in the full panel of roughly 83,000, 20% have a hit.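 96-well plates, one dose, 48 hours. Percent growth reported; active if below 10.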 Unmarked numbers belong to inactive results. Activity calls are given as the source filed them.

What was measured:
Assay in all cases: NCI-60 one-dose screen, 48 h (100 = growth as untreated, 0 = no growth, -100 = all killed)
Settings in all cases: 10 µM unless noted
NCI-H23 lung = tested on: NCI-H23 lung
NCI-H226 lung = tested on: NCI-H226 lung
NCI-H322M lung = tested on: NCI-H322M lung
HOP-62 NSCLC = tested on: HOP-62 NSCLC
NCI-H460 lung = tested on: NCI-H460 lung
HOP-92 NSCLC = tested on: HOP-92 NSCLC
NCI-H522 lung = tested on: NCI-H522 lung
A549/ATCC NSCLC = tested on: A549/ATCC NSCLC
786-0 renal = tested on: 786-0 renal
COLO 205 colon = tested on: COLO 205 colon
DU-145 prostate = tested on: DU-145 prostate
K-562 leukemia = tested on: K-562 leukemia
MALME-3M melanoma = tested on: MALME-3M melanoma
MDA-MB-231 breast = tested on: MDA-MB-231 breast
RXF 393 renal = tested on: RXF 393 renal
SF-268 CNS = tested on: SF-268 CNS
SF-295 CNS = tested on: SF-295 CNS
SF-539 CNS = tested on: SF-539 CNS
UACC-257 melanoma = tested on: UACC-257 melanoma
M14 melanoma = tested on: M14 melanoma

Row | SMILES | growth (NCI-H23 lung) | growth (NCI-H226 lung) | growth (NCI-H322M lung) | growth (HOP-62 NSCLC) | growth (NCI-H460 lung) | growth (HOP-92 NSCLC) | growth (NCI-H522 lung) | growth (A549/ATCC NSCLC) | growth (786-0 renal) | growth (COLO 205 colon) | growth (DU-145 prostate) | growth (K-562 leukemia) | growth (MALME-3M melanoma) | growth (MDA-MB-231 breast) | growth (RXF 393 renal) | growth (SF-268 CNS) | growth (SF-295 CNS) | growth (SF-539 CNS) | growth (UACC-257 melanoma) | growth (M14 melanoma)
1 | COc1ccc2c(c1)/C(=N/c1n[nH]c(=S)s1)C(=O)N2 | 93% | 96.8% | 91.8% | 99.9% | 92.9% | 92.8% | 76.3% | 83.7% | 105% | 118% | 107% | 82.9% | 104% | 87.8% | 113% | 98.8% | 106% | 87.4% | 96.5% | 103%
2 | CCCCCCCC/C=C\CCCCCCCCOc1ccc(CC(=O)NCC[N+]2(C)CCOCC2)cc1 | 78.9% | 71.1% | 88.1% | 30.7% | 54.9% | 66.5% | 69.5% | 88.7% | 67.7% | -14.8% (active) | 88.5% | 62.8% | 80.9% | 68% | -38.6% (active) | 70.2% | 85.7% | 81.1% | 96.9% | 81.4%
3 | CC1=C(CCC(C)NCc2ccc(OCCCN3CCCCC3)cc2)C(C)(C)CCC1 (stereo not given) | -42.9% (active) | -32.7% (active) | -40.5% (active) | -67.6% (active) | -77% (active) | -83% (active) | -79.4% (active) | -64.2% (active) | -85.6% (active) | -70.9% (active) | -49.1% (active) | -46.6% (active) | -80.5% (active) | -73.4% (active) | -89.1% (active) | -76.8% (active) | -70% (active) | -85.3% (active) | -76.1% (active) | -81% (active)
4 | COc1ccc(-c2nc(-c3cn(C)c4ncccc34)cs2)cc1 | 11.1% [100 µM] | 2.9% [100 µM] (active) | 1.44% [100 µM] (active) | -49.5% [100 µM] (active) | -43% [100 µM] (active) | -40.4% [100 µM] (active) | 20.1% [100 µM] | 12.4% [100 µM] | -30.9% [100 µM] (active) | -49.8% [100 µM] (active) | 15.2% [100 µM] | 11% [100 µM] | -54.9% [100 µM] (active) | 15.9% [100 µM] | -12.6% [100 µM] (active) | 23.4% [100 µM] | -25.5% [100 µM] (active) | -67.2% [100 µM] (active) | 17.5% [100 µM] | -69.6% [100 µM] (active)
5 | O=C(Nc1ccccc1N1CCCC1=O)c1oc2ccc(F)cc2c1-c1cnn(-c2ccccc2)c1 | 61.9% [50 µM] | 39.4% [50 µM] | 63% [50 µM] | 55.1% [50 µM] | 28.1% [50 µM] | 29.1% [50 µM] | 12.7% [50 µM] | 37.5% [50 µM] | 21.3% [50 µM] | 47% [50 µM] | 68.8% [50 µM] | 42.9% [50 µM] | 28.8% [50 µM] | 21.7% [50 µM] | 25.8% [50 µM] | 40.1% [50 µM] | 43.5% [50 µM] | 30.8% [50 µM] | 69.9% [50 µM] | 77.7% [50 µM]
6 | O=C(CSc1nnc(-c2cc(-c3ccccc3)nc3ccccc23)n1-c1ccccc1)Nc1ccc(C(=O)/C=C/c2ccc(Cl)cc2)cc1 | 96.1% | 91.4% | 93.1% | 93% | 102% | 82.1% | 71.8% | 84.4% | 96.3% | 99.6% | 94.6% | 65.8% | 99.5% | 78.5% | 103% | 94.4% | 97.9% | 96.7% | 103% | 92.6%
7 | C=C1C(=O)O[C@H]2[C@H]1CC/C(COC(=O)/C=C\C(=O)NCc1ccc(Cn3c(=O)sn(CCCCC)c3=O)cc1)=C\CC[C@@]1(C)O[C@@H]21 | 87.4% | 104% | 101% | 104% | 97.8% | 89.7% | -7.84% (active) | 97.5% | 62.8% | 19.3% | 49.2% | 12.6% | 52.4% | 71.4% | 74.9% | 92.5% | 101% | 78.7% | 75.8% | 43.9%
8 | NC1(CO)COC(c2ccccc2)OC1 (stereo not given) | 109% | 103% | 100% | 104% | 108% | 96.7% | 87.1% | 101% | 106% | 107% | 115% | 89.5% | 109% | 112% | 104% | 110% | 113% | 109% | 98.4% | 118%
9 | Cn1cc(-c2ccc(-c3cn(C)c4ccc(Cl)cc34)[nH]2)c2cc(Cl)ccc21 | 10.9% | 6.47% (active) | 41.4% | 9.58% (active) | -60.2% (active) | -36% (active) | -33.8% (active) | -48.3% (active) | 41% | -91.5% (active) | 32% | -29.8% (active) | -59.1% (active) | -48.5% (active) | -51.3% (active) | -67.2% (active) | -15.1% (active) | -56.1% (active) | -34.7% (active) | -75.2% (active)
10 | FC(F)(F)c1ccc(Cn2cc(CSc3nc4ccccc4s3)nn2)cc1 | 97.6% | 83.1% | 94.4% | 89% | 102% | 85.4% | 88.2% | 90.1% | 98.1% | 103% | 108% | 97.1% | 111% | 99% | 104% | 101% | 95.8% | 106% | 87% | 100%
11 | CCN(CC)c1ccc(/C=N/NC(=O)Cc2ccc(Nc3ccnc(C(F)(F)F)c3)cc2)c(O)c1 | 19.1% | 19.4% | 25.9% | 24.5% | 8.96% (active) | 54.1% | 33.9% | 23.4% | 1.44% (active) | 64.9% | 18.3% | 23.1% | 15.5% | 43% | 45.8% | 18% | 17.9% | 17.1% | 37.4% | -18.3% (active)
12 | Fc1ccc(Cn2cc(CSc3nc4ccccc4o3)nn2)cc1 | 106% | 92.8% | 91.9% | 87.5% | 110% | 113% | 83.4% | 103% | 91.1% | 114% | 108% | 95.3% | 107% | 97.1% | 105% | 95.4% | 97% | 100% | 105% | 97%
13 | S=C(c1ccc2c(c1)OCO2)N1CCN(c2cccc(Cl)c2)CC1 | 35% | 34.2% | 57.3% | 37.5% | 6.73% (active) | 63.9% | 2.22% (active) | 35.9% | 37.8% | 25.4% | -0.195% (active) | 29% | 40.7% | 36.2% | 42.1% | 41% | 9.3% (active) | -4.83% (active) | 54% | 13.5%
14 | O=C1/C(=C\c2ccccn2)c2ccccc2N1c1c(Cl)cccc1Cl | 13% | 25.2% | 61.4% | 23.3% | -29.3% (active) | -7.93% (active) | 36.8% | 50.3% | -81.4% (active) | -16.1% (active) | -0.0912% (active) | 9.42% (active) | 67.3% | 15.7% | -35.2% (active) | 7.81% (active) | 12.3% | 1.27% (active) | 59.3% | -43.6% (active)
15 | CN1CCN(c2ccc3nc4c(nc3c2C(F)(F)F)C(=O)c2ncccc2C4=O)CC1 | -39.7% (active) | -78.9% (active) | 36.6% | -63.3% (active) | -56.6% (active) | 27.5% | -67.5% (active) | -36.2% (active) | 36.7% | -95% (active) | -85.7% (active) | -6.72% (active) | -99.2% (active) | -5.99% (active) | 38.4% | 1.96% (active) | -61.6% (active) | -52.4% (active) | -82.3% (active) | -89.6% (active)
